NOMO-1 viab: STK33 inhibitor candidate reducing NOMO-1 cell viability. NOMO-1 AML viability, CellTiter-Glo luminescence, 72 h. 37,000 tested, 7.5% active. inhibition, % (test concentration not listed); in the data active = inhibition above about 80%
STK33 inh: human STK33 kinase inhibition; Q9BYT3; ADP-Glo luminescence, MBP substrate; inhibition, % at 12.5 µM; 27,000 tested, 0.44% active; in the data active = inhibition above about 20%
Target sequence (Q9BYT3 whole entry, looked up): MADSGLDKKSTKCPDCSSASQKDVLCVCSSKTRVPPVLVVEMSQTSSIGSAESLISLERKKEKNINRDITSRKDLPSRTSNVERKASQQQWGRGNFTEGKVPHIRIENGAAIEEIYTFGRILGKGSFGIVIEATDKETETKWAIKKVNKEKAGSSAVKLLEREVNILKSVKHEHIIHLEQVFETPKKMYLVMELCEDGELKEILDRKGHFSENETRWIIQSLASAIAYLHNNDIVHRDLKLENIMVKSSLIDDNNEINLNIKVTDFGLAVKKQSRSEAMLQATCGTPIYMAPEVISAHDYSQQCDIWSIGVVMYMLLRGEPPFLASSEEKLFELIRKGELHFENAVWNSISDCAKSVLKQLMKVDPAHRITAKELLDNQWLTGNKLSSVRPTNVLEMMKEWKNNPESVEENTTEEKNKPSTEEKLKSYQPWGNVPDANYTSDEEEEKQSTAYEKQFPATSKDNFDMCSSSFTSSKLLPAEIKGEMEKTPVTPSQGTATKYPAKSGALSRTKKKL
PD-1 reverse act: reversal of PD-1 mediated T-cell inhibition. AID 2316. activation, % (test concentration not listed). 29,000 tested, under 10 active. primary human CD4 T cells, PD-L1 beads, CellTiter-Glo 96 h; call rule not given here;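 also: 0% = median vehicle wells and 100% = positive control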
The depositor's hits bear a star; / = no result given. Shown is part of a subset that was picked to be rich in hits.

SMILES	NOMO-1 viab	STK33 inh	PD-1 reverse act
Cc1cc(=O)[nH]c(SC(C)C(=O)Nc2ccc(Cl)cc2)n1 (stereo not drawn)	9	-1	0
C[C@H]1CN([C@@H](C)CO)C(=O)c2cc(NC(=O)NC3CCCCC3)ccc2O[C@@H]1CN(C)Cc1ccc(-c2ccccc2)cc1	38	2	-1
NCCCCCCNS(=O)(=O)c1cccc2ccccc12	84*	1	2
COc1ccc(-c2nc3ccccc3s2)cc1NC(=O)COc1ccc(Cl)cc1Cl	6	-2	/
O=C1CCC(=O)N1CNc1cc(C(F)(F)F)cc(C(F)(F)F)c1	31	/	0
C[C@H]1CN([C@@H](C)CO)C(=O)c2cc(NC(=O)Nc3ccc(C(F)(F)F)cc3)ccc2O[C@@H]1CN(C)Cc1ccncc1	36	5	-2
C[C@H](CO)N1C[C@H](C)[C@H](CN(C)Cc2ccc(-c3ccccc3)cc2)Oc2ccc(NC(=O)NC3CCCCC3)cc2CC1=O	87*	-1	-3
C[C@@H]1CN([C@H](C)CO)C(=O)c2cccc(NC(=O)Nc3ccc(C(F)(F)F)cc3)c2O[C@H]1CN(C)Cc1ccc(-c2ccccc2)cc1	110*	2	/
CC(C)c1c(O)ccc2c1CCC1C(C)(C)CCC[C@]21C (stereo partly drawn)	109*	3	/
FC(F)(F)c1ccccc1N=C1CCCc2ccccc21	13	/	-1
C[C@H](CO)N1C[C@H](C)[C@@H](CN(C)Cc2ccc(C(=O)O)cc2)Oc2c(NC(=O)Nc3ccc4c(c3)OCO4)cccc2C1=O	11	/	/
COc1ccc(S(=O)(=O)Nc2ccc3c(c2)C(=O)N([C@@H](C)CO)C[C@@H](C)[C@H](CN(C)Cc2ccc(-c4ccccc4)cc2)O3)cc1	122*	/	2
O=C(CSc1nnnn1-c1ccccc1)Nc1ccc(Br)cc1Cl	24	-1	1
Cc1ccc(S(=O)(=O)Nc2ccc3c(c2)C(=O)N([C@@H](C)CO)C[C@@H](C)[C@@H](CN(C)C(=O)Nc2ccc(C(F)(F)F)cc2)O3)cc1	111*	2	-3
O=C(CC1Nc2cccc3cccc(c23)NC1=O)Nc1cccc([N+](=O)[O-])c1 (stereo not drawn)	61	0	-3
C[C@H]1CN([C@@H](C)CO)C(=O)Cc2cc(NC(=O)Nc3ccccc3)ccc2O[C@H]1CN(C)Cc1ccc(C(F)(F)F)cc1	127*	/	/
O=S(=O)(N[C@H]1CCN(Cc2ccc(OCCO)cc2)C1)c1cc(Cl)ccc1Cl	/	-5	/
C[C@@H]1CN([C@H](C)CO)C(=O)c2cccc(NC(=O)c3nc4ccccc4s3)c2O[C@H]1CN(C)Cc1ccc(Cl)c(Cl)c1	91*	/	-3
C[C@@H]1CN([C@H](C)CO)C(=O)c2cc(NC(=O)Nc3ccc(C(F)(F)F)cc3)ccc2O[C@H]1CN(C)C(=O)Nc1ccc(F)cc1	35	/	-2
C=CCNC(=O)[C@H]1[C@@H]2C(=O)O[C@@H](c3ccccc3)[C@@H](c3ccccc3)N2[C@@H](c2ccccc2OCCO)[C@]12C(=O)N(C(=O)OCCOC)c1ccc(C#CC3=CCCCC3)cc12	/	4	/
O=C1N=c2ccccc2=N/C1=N\C(=S)Nc1ccccc1	122*	/	-3
COc1ccc(S(=O)(=O)Nc2cccc3c2O[C@@H](CN(C)Cc2ccc(C(=O)Nc4ccccc4N)cc2)[C@@H](C)CN([C@@H](C)CO)C3=O)cc1	112*	/	-2
C[C@@H]1CN([C@@H](C)CO)C(=O)c2cc(NC(=O)Nc3ccc(F)cc3)ccc2O[C@@H]1CN(C)S(=O)(=O)c1cccs1	14	1	0
Cc1cc(=O)[nH]c(SCC(=O)c2cc(C(C)(C)C)c(O)c(C(C)(C)C)c2)n1	17	2	/
FC(F)(F)COc1ccc(-c2nnc(SCc3ccccc3C(F)(F)F)o2)cn1	4	/	2
SMILES	NOMO-1 viab	STK33 inh	PD-1 reverse act
O=C1C(=O)N(Cc2ccc(Cl)c(Cl)c2)c2ccccc21	97*	2	-14
O=C(CSc1nnc(-c2ccccc2O)n1-c1ccccc1)Nc1ccc(N2CCOCC2)cc1	26	0	0
Cc1noc(C)c1NC(=O)Nc1ccc2c(c1)CC(=O)N([C@H](C)CO)C[C@@H](C)[C@@H](CN(C)Cc1ccc(C(=O)Nc3ccccc3N)cc1)O2	22	/	2
C[C@@H]1CN([C@H](C)CO)C(=O)c2cccc(NC(=O)C3CCCCC3)c2O[C@@H]1CN(C)Cc1ccc(-c2ccccc2)cc1	110*	/	-5
O=C(COc1ccc2oc3c(c2c1)CCCC3)NCCN1CCOCC1	11	-3	/
C[C@@H]1CN([C@H](C)CO)C(=O)Cc2cc(NC(=O)Nc3cccc4ccccc34)ccc2O[C@@H]1CN(C)Cc1ccc(-c2ccccc2)cc1	94*	3	-3
C[C@@H]1CN([C@H](C)CO)C(=O)Cc2cc(NS(=O)(=O)c3ccc(F)cc3)ccc2O[C@@H]1CN(C)Cc1ccc(Oc2ccccc2)cc1	115*	3	-2
COc1ccc(C(=O)CC2(O)C(=O)Nc3ccc(Cl)cc32)cc1OC (stereo not drawn)	25	0	-1
C[C@@H]1CN([C@H](C)CO)C(=O)Cc2cc(NC(=O)CCCCCC(=O)Nc3ccccc3N)ccc2O[C@@H]1CN(C)Cc1ccc(-c2ccccc2)cc1	141*	/	-3
C/C(=N\O)C12CC3(C)CC(C)(CC(C)(C3)C1)C2	120*	/	-2
Cc1ccc(S(=O)(=O)Nc2ccc3c(c2)C(=O)N([C@H](C)CO)C[C@H](C)[C@@H](CN(C)C(=O)Nc2ccc(C(F)(F)F)cc2)OCCCC[C@@H](C)O3)cc1	69	0	/
COc1ccc(NC(=O)Nc2ccc3c(c2)C(=O)N([C@H](C)CO)C[C@@H](C)[C@@H](CN(C)Cc2ccc(C(F)(F)F)cc2)O3)cc1	19	1	1
CC(C)(C)NC(=O)CC(c1ccccc1)c1ccccc1	28	/	0
CCOc1ccc(-c2nnc(SCC(=O)c3ccccc3N)n2C)cc1	22	0	/
CCOC(=O)c1c(NC(=O)C(C)n2nc([N+](=O)[O-])c(Br)c2C)sc2c1CCC2 (stereo not drawn)	12	2	-1
CCOC(=O)c1sc(SC)c2c1CC(c1ccc(OC)cc1)CC2=O (stereo not drawn)	-11	/	0
Cc1nc2nc[nH]n2c(=O)c1NS(=O)(=O)c1ccc2c(c1)CCCC2	-5	-3	2
Nc1ncnc2c1ncn2C1OC(CO)[C@H](O)[C@@H]1S (stereo partly drawn)	-8	0	0
NC(=Nc1ccccc1)NC(=O)c1nc(Cl)c(N)nc1N	119*	9	/
C[C@@H]1CN([C@H](C)CO)C(=O)c2cccc(NC(=O)Nc3ccc4c(c3)OCO4)c2O[C@@H]1CN(C)Cc1ccc(C(F)(F)F)cc1	44	/	0
N=C1SCC(=O)N1c1nccs1	16	3	-21
C[C@H](CO)N1C[C@H](C)[C@@H](CN(C)Cc2ccc(Cl)c(Cl)c2)Oc2c(NC(=O)Nc3ccc(F)cc3)cccc2C1=O	99*	/	-3
C[C@@H]1CN([C@H](C)CO)C(=O)c2cccc(NC(=O)Nc3ccc4c(c3)OCO4)c2O[C@@H]1CN(C)Cc1ccncc1	-12	/	3
Nc1cc(-c2ccccc2)ccc1O	63	/	-1
C[C@@H]1CN([C@@H](C)CO)C(=O)Cc2cc(NC(=O)Nc3cccc4ccccc34)ccc2O[C@@H]1CN(C)C(=O)Nc1ccc(C(F)(F)F)cc1	107*	5	-6
